Reference: PubChem BioAssay (NCATS)
Results filed as inconclusive are left out. Calls of active or inactive are those of the source. Unless noted, calls come from the whole dose curve; as a rule, active = well fitted curve in the direction sought with a large enough effect; inconclusive = small, poorly fitted or top-dose-only effect, or another doubt; inactive = no such curve, though single readings can be large; an effect the other way counts as inactive or inconclusive.

Legend:
[1] = NCATS anti-infectives library activity on HEK293 viability as a counter-qHTS vs the C. elegans viability qHTS (AID 1745854); note: % is set by controls: 0 for no effect and ±100 for the full control effect
Outline: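 CellTiter-Glo luminescence, read on a CCD imager, scored viability of HEK293 cells after 24 hr compound exposure at 37C. Library tested in several concentrations, 1:5 steps, up to 41.7 uM; digitonin served as control.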

[2] = NCATS anti-infectives library activity on the primary C. elegans qHTS viability assay (AID 1745855; calls by dose curve; note: potency is the fitted concentration of half-maximal effect)
Outline: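 Titration-based screen in worms: eggs hatched overnight in M9, L1 larvae fed TOP10 capsules in S medium with compound, incubated 21 °C for 7 days; fluorescent objects gated by size and intensity at days 0, 3 and 7.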

[3] = Viability counterscreen for antagonist of constitutive androstane receptor (CAR) against the NCATS DSHEA and TCM libraries (AID 1794837);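 note: compound exposure lasted 24 h before viability reading; 0% is about no effect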
Outline: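 Counterscreen performed in a 1536-well qHTS format using HepG2-CYP2B6-hCAR cells; samples titrated in the presence of 48 uM CITCO, with viability measured fluorometrically (405/540 nm) after 24 h.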

[4] = Viability counterscreen for agonist of constitutive androstane receptor (CAR) against the NCATS DSHEA and TCM libraries (AID 1794838); note: 0% is about no effect
Outline: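 Multiplexed counterscreen: after 24 h compound exposure with 0.75 uM PK11195, HepG2-CYP2B6-hCAR viability was quantified fluorimetrically (CellTiter-Fluor, 405/540 nm) prior to the ONE-Glo luciferase read.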

[5] = biological target: Nuclear receptor subfamily 1 group I member 3 (Homo sapiens) (UniProt Q14994); assay: Primary qHTS for agonist of constitutive androstane receptor (CAR) against the NCATS DSHEA and TCM libraries (AID 1794839);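 note: HepG2 cells expressing human CAR with a CYP2B6 reporter plus PK11195 antagonist; luciferase reporter luminescence read with ONE-Glo; 0% is about no effect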
Chain of Nuclear receptor subfamily 1 group I member 3 (Homo sapiens) (Q14994 whole entry, looked up): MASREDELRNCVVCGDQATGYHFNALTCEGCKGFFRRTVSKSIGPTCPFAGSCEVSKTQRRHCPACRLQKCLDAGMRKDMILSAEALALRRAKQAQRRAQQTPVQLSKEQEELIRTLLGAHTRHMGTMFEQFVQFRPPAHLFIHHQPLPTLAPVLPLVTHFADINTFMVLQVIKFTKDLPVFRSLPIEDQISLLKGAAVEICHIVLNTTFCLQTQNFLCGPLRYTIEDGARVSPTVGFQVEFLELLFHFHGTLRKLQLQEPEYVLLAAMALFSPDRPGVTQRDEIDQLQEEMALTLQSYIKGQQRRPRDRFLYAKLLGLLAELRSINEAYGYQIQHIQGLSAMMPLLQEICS
Outline: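 Concentration–response screen in HepG2-CYP2B6-hCAR cells under 0.75 µM PK11195; 24 h exposure; luminescent reporter signal with multiplexed fluorescent viability.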

[6] = HepG2 viability counterscreen (readout 2: ATP content) against the NCATS DSHEA and TCM libraries (AID 1794840);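 note: HepG2 cells exposed to substances for about 24 h; 0% is about no effect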
Outline: (§1)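 After HepG2 cells attach for ~4 h, substances are added and incubated ~24 h at 37C, 5% CO2. GF-AFC fluorescence then CellTiter-Glo luminescence give protease and ATP readouts.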

[7] = HepG2 viability counterscreen (readout 1: protease activity) against the NCATS DSHEA and TCM libraries (AID 1794841);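 note: cells exposed to compounds for about 24 h before the protease read; 0% is about no effect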
Outline: as §1

[8] = biological target: Cytochrome P450 3A4 (Homo sapiens) (UniProt P08684); assay: qHTS for inhibitors of CYP3A4 against the NCATS DSHEA and TCM libraries (AID 1919971);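 note: % is set by controls: 0 for no effect and ±100 for the full control effect; inhibition lowers luminescence from luciferin made by CYP3A4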
Chain of Cytochrome P450 3A4 (Homo sapiens) (P08684 whole entry, looked up): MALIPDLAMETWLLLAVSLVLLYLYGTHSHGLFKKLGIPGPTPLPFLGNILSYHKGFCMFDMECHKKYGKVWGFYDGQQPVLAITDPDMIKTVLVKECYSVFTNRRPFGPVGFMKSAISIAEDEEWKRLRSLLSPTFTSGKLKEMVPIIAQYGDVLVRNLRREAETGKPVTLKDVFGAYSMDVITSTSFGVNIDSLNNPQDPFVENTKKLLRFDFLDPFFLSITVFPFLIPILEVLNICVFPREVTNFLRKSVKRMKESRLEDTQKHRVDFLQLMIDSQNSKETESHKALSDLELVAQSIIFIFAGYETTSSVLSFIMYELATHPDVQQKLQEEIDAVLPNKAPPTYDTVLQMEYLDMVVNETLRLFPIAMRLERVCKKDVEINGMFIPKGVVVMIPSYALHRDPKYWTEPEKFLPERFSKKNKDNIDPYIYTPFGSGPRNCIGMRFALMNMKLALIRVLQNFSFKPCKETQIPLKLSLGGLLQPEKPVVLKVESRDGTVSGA
Outline: (§2)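 Substances were tested against enzyme with a pro-luciferin substrate; minus-enzyme wells served as background. After NADPH-initiated oxidation (30-45 min, RT), light was generated with P450-Glo reagent.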

[9] = biological target: Cytochrome P450 2D6 (Homo sapiens) (UniProt P10635); assay: qHTS for inhibitors of CYP2D6 against the NCATS DSHEA and TCM libraries (AID 1919972); note: % is set by controls: 0 for no effect and ±100 for the full control effect
Chain of Cytochrome P450 2D6 (Homo sapiens) (P10635 whole entry, looked up): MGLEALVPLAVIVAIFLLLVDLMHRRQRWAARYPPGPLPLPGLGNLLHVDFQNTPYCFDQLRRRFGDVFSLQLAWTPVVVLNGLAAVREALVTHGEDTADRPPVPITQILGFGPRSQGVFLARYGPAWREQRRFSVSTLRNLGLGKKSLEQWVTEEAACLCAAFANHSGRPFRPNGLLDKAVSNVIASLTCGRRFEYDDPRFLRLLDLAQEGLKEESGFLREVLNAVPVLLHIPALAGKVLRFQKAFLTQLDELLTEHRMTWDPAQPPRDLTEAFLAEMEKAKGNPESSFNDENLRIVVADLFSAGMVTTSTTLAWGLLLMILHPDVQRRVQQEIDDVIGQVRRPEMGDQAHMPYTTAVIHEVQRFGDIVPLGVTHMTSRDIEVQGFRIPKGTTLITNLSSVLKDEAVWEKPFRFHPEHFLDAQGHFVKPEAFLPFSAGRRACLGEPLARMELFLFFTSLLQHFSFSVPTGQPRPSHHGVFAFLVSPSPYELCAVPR
Outline: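 qHTS, concentration–response format with most substances from 19.5 nM. CYP2D6 + pro-luciferin substrate, 15 min with compound, then 1x NADPH regen, 30–45 min RT dark. Glo detection 30 min, luminescence. Quinidine control.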

[10] = biological target: Cytochrome P450 2C19 (Homo sapiens) (UniProt P33261); assay: qHTS for inhibitors of CYP2C19 against the NCATS DSHEA and TCM libraries (AID 1919974);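 note: luminescence from luciferin released by CYP2C19 oxidation of a pro-luciferin substrate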; note: potency is the fitted concentration of half-maximal effect
Chain of Cytochrome P450 2C19 (Homo sapiens) (P33261 whole entry, looked up): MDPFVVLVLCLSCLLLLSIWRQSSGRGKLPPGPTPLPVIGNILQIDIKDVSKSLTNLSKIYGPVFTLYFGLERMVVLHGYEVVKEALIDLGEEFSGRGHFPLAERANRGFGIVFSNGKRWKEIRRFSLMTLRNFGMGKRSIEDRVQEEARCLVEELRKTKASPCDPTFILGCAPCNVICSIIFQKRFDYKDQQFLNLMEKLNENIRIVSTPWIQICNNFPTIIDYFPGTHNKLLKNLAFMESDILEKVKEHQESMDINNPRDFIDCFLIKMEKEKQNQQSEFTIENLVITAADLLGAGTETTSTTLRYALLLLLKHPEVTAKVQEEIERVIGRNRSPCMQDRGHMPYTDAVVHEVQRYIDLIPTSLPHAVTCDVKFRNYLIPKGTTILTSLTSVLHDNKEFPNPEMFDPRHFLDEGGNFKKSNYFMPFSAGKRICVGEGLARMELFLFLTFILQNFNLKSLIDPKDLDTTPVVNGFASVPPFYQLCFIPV
Outline: as §2

[11] = KB-3-1 P-gp reporter qHTS against the NCATS DSHEA and TCM libraries (AID 1919975); note: 0% is about no effect
Outline: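 Cell viability qHTS: 500 KB-3-1 cells/well, substances in titration, ~72 h, 37C; luminescent CellTiter-Glo read.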

[12] = qHTS Counterscreen for compound interference against the NCATS DSHEA and TCM libraries (AID 1919978); conditions: firefly luciferase detection reagent interference, luminescence;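 note: compounds preincubated with 1 µM D-luciferin or buffer before detection reagent; % of control where 0% means no effect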
Outline: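 Interference check: test samples were incubated with D-luciferin (final 1 uM) or buffer only for 15 min, room temperature, in a qHTS titration up to 39.8 uM, then developed with detection reagent and read by luminescence.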

[13] = Dual reporter qHTS for agonist of Pregnane X Receptor (hPXR) against the NCATS DSHEA and TCM libraries: Fluorescence readout (AID 1920058); note: 0% is about no effect
Outline: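 Fluorescence read-out for cell viability: CellTiter-Fluor, 1 h at 37 °C, Ex/Em 405/540 nm. This followed ~24 h treatment of hPXR-Luc HepG2 cells with substances in agonist mode.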

[14] = biological target: Nuclear receptor subfamily 1 group I member 2 (Homo sapiens) (UniProt O75469); assay: Dual reporter qHTS for agonist of Pregnane X Receptor (hPXR) against the NCATS DSHEA and TCM libraries: Luminescence readout (AID 1920059); note: 0% is about no effect
Chain of Nuclear receptor subfamily 1 group I member 2 (Homo sapiens) (O75469 whole entry, looked up): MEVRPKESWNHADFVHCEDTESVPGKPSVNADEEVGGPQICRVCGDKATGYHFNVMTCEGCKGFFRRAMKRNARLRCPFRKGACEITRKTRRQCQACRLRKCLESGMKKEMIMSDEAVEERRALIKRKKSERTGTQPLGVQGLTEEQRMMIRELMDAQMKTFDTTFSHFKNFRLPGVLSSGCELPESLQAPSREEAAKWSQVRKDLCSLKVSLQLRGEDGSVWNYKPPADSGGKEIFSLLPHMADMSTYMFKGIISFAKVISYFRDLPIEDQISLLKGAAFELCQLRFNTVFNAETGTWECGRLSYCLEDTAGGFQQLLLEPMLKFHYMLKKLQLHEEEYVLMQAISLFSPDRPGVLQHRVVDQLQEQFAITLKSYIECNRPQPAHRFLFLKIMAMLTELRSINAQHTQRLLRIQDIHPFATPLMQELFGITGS
Outline: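 Luminescent PXR reporter read (ONE-Glo) after a CellTiter-Fluor viability read, following 24 h, 37C treatment of HepG2 cells stably carrying hPXR-Luc.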

[15] = biological target: Nuclear receptor subfamily 1 group I member 2 (Homo sapiens) (UniProt O75469); assay: Dual reporter qHTS for antagonist of Pregnane X Receptor (hPXR) against the NCATS DSHEA and TCM libraries: Luminescence Readout (AID 1920060);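 note: HepG2 cells carrying hPXR luciferase reporter stimulated with rifampicin at 2 µM; 0% is about no effect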
Outline: (§3)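 Antagonist mode: rifampicin 2 uM final co-added with compounds to hPXR-LucHepG2 cells for 24 h at 37C. Viability by CellTiter-Fluor, Ex/Em 405/540 nm, 1 h; reporter by ONE-Glo luminescence.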

[16] = Dual reporter qHTS for antagonist of Pregnane X Receptor (hPXR) against the NCATS DSHEA and TCM libraries: Fluorescence Readout (AID 1920061); note: 0% is about no effect
Outline: as §3

[17] = biological target: Glutathione peroxidase 1 (Homo sapiens) (UniProt P07203); assay: Primary qHTS Assay for Inhibitors of Recombinant Selenoprotein Glutathione Peroxidase 1 (GPX1) (AID 1845191); note: nearly all actives have a fitted effect of over 65% in size
Chain of Glutathione peroxidase 1 (Homo sapiens) (P07203 whole entry, looked up): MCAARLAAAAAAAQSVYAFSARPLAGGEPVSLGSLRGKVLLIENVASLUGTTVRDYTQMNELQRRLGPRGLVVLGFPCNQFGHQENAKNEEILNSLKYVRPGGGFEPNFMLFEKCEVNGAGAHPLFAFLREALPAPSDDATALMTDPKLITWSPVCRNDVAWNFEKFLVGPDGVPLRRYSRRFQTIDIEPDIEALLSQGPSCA
Outline: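 NADPH consumption tracked by fluorescence at 340/450 nm between t=0 and t=15 min, room temperature. Final mix: 10 nM GPX1, 100 nM glutathione reductase, 1 mM GSH, 0.5 mM NADPH, 0.5 mM cumene hydroperoxide, 0.01% BSA; 30 min compound–enzyme preincubation.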

[18] = biological target: Phospholipid hydroperoxide glutathione peroxidase GPX4 (Homo sapiens) (UniProt P36969); assay: Primary qHTS Assay for Inhibitors of Recombinant Selenoprotein Glutathione Peroxidase 4 (GPX4) (AID 1845192); note: nearly all actives have a fitted effect of over 65% in size
Chain of Phospholipid hydroperoxide glutathione peroxidase GPX4 (Homo sapiens) (P36969 whole entry, looked up): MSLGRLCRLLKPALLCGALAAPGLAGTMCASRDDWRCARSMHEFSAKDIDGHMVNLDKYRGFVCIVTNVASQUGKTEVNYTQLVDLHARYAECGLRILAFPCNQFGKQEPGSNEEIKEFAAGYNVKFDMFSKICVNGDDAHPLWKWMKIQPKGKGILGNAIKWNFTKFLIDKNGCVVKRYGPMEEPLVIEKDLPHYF
Outline: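 NADPH consumption followed by fluorescence at 340/450 nm, t=0 and after 15 min at room temperature. Reaction started with cumene hydroperoxide (0.5 mM final) after 30 min compound–GPX4 preincubation; final 200 nM GPX4, 100 nM GR, 1 mM GSH, 0.5 mM NADPH.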

[19] = biological target: Cytochrome P450 2C9 (Homo sapiens) (UniProt P11712); assay: qHTS for inhibitors of CYP2C9 against the NCATS DSHEA and TCM libraries (AID 1919973); note: potency is the fitted concentration of half-maximal effect
Chain of Cytochrome P450 2C9 (Homo sapiens) (P11712 whole entry, looked up): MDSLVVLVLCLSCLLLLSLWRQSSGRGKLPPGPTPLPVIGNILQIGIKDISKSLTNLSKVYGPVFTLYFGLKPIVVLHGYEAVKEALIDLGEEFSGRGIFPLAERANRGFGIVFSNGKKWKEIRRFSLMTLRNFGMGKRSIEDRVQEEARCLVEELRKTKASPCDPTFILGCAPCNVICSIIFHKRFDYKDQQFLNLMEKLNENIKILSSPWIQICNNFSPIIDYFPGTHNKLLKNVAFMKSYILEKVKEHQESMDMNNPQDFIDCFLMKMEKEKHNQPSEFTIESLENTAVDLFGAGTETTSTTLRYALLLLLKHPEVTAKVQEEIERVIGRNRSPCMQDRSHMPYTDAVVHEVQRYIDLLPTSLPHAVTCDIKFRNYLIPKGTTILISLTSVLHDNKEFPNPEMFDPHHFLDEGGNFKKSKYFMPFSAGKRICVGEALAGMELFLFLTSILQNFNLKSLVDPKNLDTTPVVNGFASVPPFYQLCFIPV
Outline: as §2

O=c1ccn2c(n1)O[C@H]1[C@H](O)[C@@H](CO)O[C@H]12
inactive: Potency [1] | Potency [2]

O=C(/C=C/c1ccc(O)c(O)c1)O[C@@H]1CC(O)(C(=O)O)C[C@@H](OC(=O)/C=C/c2ccc(O)c(O)c2)C1O (some centres not stated)
inactive: Potency [1] | outcome [3] | outcome [4] | Potency [5] | outcome [6] | outcome [7] | Potency [8] | Potency [9] | Potency [10] | outcome [11] | max response [12] 3.46% | outcome [13] | Potency [14] | outcome [15] | outcome [16]

O=C1CC(=O)c2c(Cl)c(Cl)c(Cl)c(Cl)c21
inactive: Potency [1]

O=c1cc(-c2ccc(O)c(-c3c(O)cc(O)c4c(=O)cc(-c5ccc(O)cc5)oc34)c2)oc2cc(O)cc(O)c12
inactive: Potency [1] | Potency [2]

CC1(C)CC[C@]2(C(=O)O)CC[C@]3(C)C(=CC[C@@H]4[C@@]5(C)CC[C@H](O)C(C)(C)[C@@H]5CC[C@]43C)[C@@H]2C1
inactive: Potency [1] | Potency [2] | Potency [17]

CCOC(=O)NCCCC(=O)NCCc1ccccc1
inactive: Potency [1] | Potency [2]

CCCCCCCCCCCCCCCCOc1nc2ccc(C)cc2c(=O)o1
inactive: Potency [1] | Potency [17]

Cc1cccc(C)c1N(CC(=O)Nc1ccc(-c2ncon2)cc1)C(=O)C1CCS(=O)(=O)CC1
inactive: Potency [1] | Potency [2]

C[C@H]1[C@H](OC(=O)CCC(=O)O)O[C@@H]2O[C@@]3(C)CC[C@H]4[C@H](C)CC[C@@H]1[C@@]24OO3
inactive: Potency [1] | Potency [17] | Potency [18]

[N-]=[N+]=NCc1cccc(/C(O)=C\C(=O)C(=O)O)c1
inactive: Potency [1] | Potency [2]

CC(C)(C)c1cc(C(=O)/C(C#N)=N/Nc2cccc(Cl)c2)no1
inactive: Potency [1]
active: Potency [2] 14.5 µM

CC(=O)N[C@@H](CC(C)C)C(=O)N[C@@H](CC(C)C)C(=O)N[C@H](C=O)CCCN=C(N)N
inactive: Potency [1] | Potency [2]

CC(C)c1nc(CN(C)C(=O)N[C@@H](CCN2CCOCC2)C(=O)N[C@H](CC[C@H](Cc2ccccc2)NC(=O)OCc2cncs2)Cc2ccccc2)cs1
active: Potency [2] 23 µM
inactive: Potency [1] | Potency [18]

CCCCCCCCCCCCCCCc1cccc(O)c1C(=O)O
inactive: Potency [1] | Potency [2]

CC(C)(C)NC(=O)N[C@H](C(=O)N1C[C@H]2[C@@H]([C@H]1C(=O)NC(CC1CCC1)C(=O)C(N)=O)C2(C)C)C(C)(C)C (some centres not stated)
inactive: Potency [1] | Potency [17] | Potency [18]

O=c1c(O[C@@H]2O[C@H](CO)[C@H](O)[C@H](O)[C@H]2O)c(-c2ccc(O)c(O)c2)oc2cc(O)cc(O)c12
active: Potency [19] 7.94 µM | Potency [10] 3.55 µM
inactive: Potency [1] | outcome [3] | outcome [4] | outcome [6] | outcome [7] | Potency [9] | outcome [11] | max response [12] 1.88% | outcome [13] | Potency [14] | outcome [15] | outcome [16]

COC[C@H]1C[C@@H](c2ncc(-c3ccc4c(c3)COc3cc5c(ccc6[nH]c([C@@H]7CC[C@H](C)N7C(=O)[C@@H](NC(=O)OC)C(C)C)nc65)cc3-4)[nH]2)N(C(=O)[C@H](NC(=O)OC)c2ccccc2)C1
inactive: Potency [1] | Potency [17]

CCCCC(=O)N(Cc1ccc(-c2ccccc2-c2nn[nH]n2)cc1)[C@H](C(=O)O)C(C)C
inactive: Potency [1] | Potency [17]

C[C@H]1O[C@@H](O[C@H]2CC[C@@]3(C)C(CC[C@]4(C)[C@@H]3C=CC3=C5CC(C)(C)CC[C@]5(CO)[C@H](O)C[C@@]34C)[C@]2(C)CO)[C@H](O)[C@@H](O[C@@H]2O[C@H](CO)[C@@H](O)[C@H](O)[C@@H]2O)[C@H]1O (some centres not stated)
inactive: Potency [1] | Potency [2]

CC(C)=C1C/C=C(\C)CC/C=C(\C)CC1=O
inactive: Potency [1]

C[C@@]1(F)[C@H](O)[C@@H](CO)O[C@H]1n1ccc(=O)[nH]c1=O
inactive: Potency [1] | Potency [2]

CC(C)C[C@H](NC(=O)[C@H]1O[C@@H]1C(=O)O)C(=O)NCCCCN=C(N)N
inactive: Potency [1] | Potency [17]

O=C(/C=C/c1ccc(O)c(O)c1)O[C@H]1[C@H](O)C[C@](O)(C(=O)O)C[C@H]1OC(=O)/C=C/c1ccc(O)c(O)c1
active: Potency [19] 15.8 µM
inactive: Potency [1] | outcome [3] | outcome [4] | Potency [5] | outcome [7] | Potency [9] | outcome [11] | max response [12] -1.54% | outcome [13] | Potency [14] | outcome [15] | outcome [16]

O=C1O[C@H]2[C@H](OC(O)[C@@H]2O)[C@@H]1O (some centres not stated)
inactive: Potency [1] | Potency [17] | Potency [18]
